Reference: PubChem BioAssay AID540356 (Broad Institute, 2011)
About 360 (14%) of roughly 2,500 compounds were called active. These entries were drawn from the full list. A number with no mark means an inactive call.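 Rule for the calls: active = signal-lowering compounds whose fitted half-maximal concentration AC50 is no higher than ten times their top tested concentration; inconclusive = flat curve with 30 to 70% inhibition, or poor fit; inactive = flat within 30%, signal increase, or AC50 above limit.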

Assay: HRP/luminol detection interference without ALR, dose response, artefact control for ALR inhibitor project, biochemical, luminescence, no ALR or DTT, cherry-pick (AID 540356);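 for activity change, negative = inhibition: 0% = median of neutral control wells and -100% = median of quercitin 100 µM wells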
Settings: HRP/H2O2 luminol luminescence counterscreen; series mostly up to 10 µM; activity change, negative = inhibition: at the top concentration

Structure (SMILES)	activity change, negative = inhibition [%]	AC50
COc1ccc(-c2csc(Nc3ccc(S(=O)(=O)Nc4cc(C)on4)cc3)n2)cc1	-8.72	
Cc1ccc(Nc2c(-c3ccccc3O)nc3ncccn23)cc1	-0.343	
CC(=O)Nc1ccc(S(=O)(=O)Nc2ccc(Nc3ccccc3)cc2)cc1	-7.75	
Fc1ccc(CN2C3=NCCN3c3ccccc32)cc1	-0.206	
C=CCn1c(-c2ccc(N)cc2)nc2ccccc21	-1.15	
COc1cc(/C=N/NC(=O)CCN2CCCCC2)ccc1O		8.16 µM (active)
Cn1c(CNS(=O)(=O)c2ccc(Br)cc2)n[nH]c1=S	-0.165	
COc1ccc(NCC(=O)N/N=C/C2CCCCC2)cc1	-4.24	
CCN(CC)c1ccc(/C=N/NC(=O)c2ccco2)c(O)c1	-2.67	
CC(NC(=O)C(=O)N1CCCCC1)C(c1cccs1)N1CCN(c2ccc(F)cc2)CC1 (centres undefined)	-2.02	
O=c1cc(-c2ccccc2)[nH]c2[nH]n(-c3ccccc3)c(=O)c12	-14.8	
C(=C\c1nc2ccccc2[nH]1)/c1ccccc1	-1.61	
COc1ccc(N2CCN(C(=O)CCNS(=O)(=O)c3ccccc3)CC2)cc1	-0.005	
C/C(=N\NC(=O)c1ccncc1)c1ccc(N(C)C)cc1	-1.54	
COc1cc(/C=N/NC(=O)C2C3CCCCC32C)cc(Br)c1O (centres undefined)	-9.25	
O=C(CCN1CCN(C(c2ccccc2)c2ccccc2)CC1)N/N=C/c1ccc(O)cc1	-4.67	
S=c1[nH]nc(-c2ccncc2)n1/N=C/C=C/c1ccccc1	-11.5	
CCN(CC)c1ccc(/C=N\NC(N)=O)cc1	-3.71	
Cc1cc(C)cc(N2C(=O)CSC2c2ccccn2)c1 (centres undefined)	-4.34	
S=c1[nH]cc(-c2ccccc2)[nH]1	-10.6	

Structure (SMILES)	activity change, negative = inhibition [%]	AC50
Nc1ccc(-c2nc3ccc([N+](=O)[O-])cc3[nH]2)cc1	-2.03	
COc1cc(-c2csc(CCn3nc(C)cc3C)n2)cc(OC)c1OC	-1.1	
O=C(NNc1c2ccccc2nc2ccccc12)c1ccc(O)cc1O	-6.84	
Cc1c(Br)c(=O)oc2c(Br)c(O)c(O)cc12		7.79 µM (active)
O=c1/c(=C/c2ccc(O)cc2)sc2n1CCCN=2		9.71 µM (active)
Nc1ccc2oc(-c3cccs3)nc2c1	0.849	
O=[N+]([O-])c1ccc(CSC2=NCCN2)cc1	-0.782	
CC(C)c1ccc(NC2CCCN(C(=O)C3=NN(C)C(=O)CC3)C2)cc1 (centres undefined)	-5.77	
c1ccc(NNC2=NCCCCC2)cc1		6.06 µM (active)
COc1ccc(-c2nc(=S)[nH][nH]2)cc1		2.94 µM (active)
O=C(Nc1ccc(N2CCCCC2)cc1)c1cccnc1	0.535	
C=CCn1c(-c2cccc([N+](=O)[O-])c2)n[nH]c1=S	-6.54	
NNc1nc2ccc(F)cc2s1	2.12	
Oc1ccc(/C=N/N=C/c2ccc(O)c(O)c2)cc1O		2.39 µM (active)
CC(NC(=O)c1ccccc1)C(=O)N/N=C/c1ccc(O)cc1 (centres undefined)	-7.56	
CCN(CC)c1ccc(/C=N/NC(=O)CC(C)C)cc1	-1.9	
COc1ccccc1-n1cnc2cc(NCc3ccccc3O)ccc21	-0.965	
Nc1ccc(-c2nc3cc(N)ccc3o2)cc1	-2.98	
Nc1ccc2nc(-c3ccccc3)[nH]c2c1		9.02 µM (active)
CCc1ccc(NCc2ccc(OC)c(Cn3ccnc3)c2)cc1	0.244	

Structure (SMILES)	activity change, negative = inhibition [%]	AC50
Cc1cccc(-n2c(-c3ccoc3C)n[nH]c2=S)c1	-11.9	
Cc1cccc(C(=O)Nc2ccc(O)cc2)c1	-13.4	
O=C(NCCCN1CCCC1)c1ccc2c(Cl)c3c(nc2c1)CCCC3	-1.03	
CC(C)(C)c1ccc(-c2nc3cc(N)ccc3o2)cc1	-0.704	
Cc1cc(C(=O)NNc2ccccc2F)no1		8.51 µM (active)
Clc1c(CSc2nc3ccccc3o2)nc2ccccn12	-2.53	
Cc1ccc(N2C(=O)CC(NNC(=O)c3cccc(S(=O)(=O)N4CCCC4)c3)C2=O)cc1 (centres undefined)	0.793	
O=C(O)CCCN1C(=O)/C(=C\c2ccc(-c3nc4ccccc4s3)o2)SC1=S	-3.96	
Cc1nc(C)c(CC(=O)N/N=C/c2ccc(O)cc2)c(=O)[nH]1	-2.84	
Cc1cccc(/C=N/n2c(-c3ccccc3)n[nH]c2=S)c1O	-0.122	
COC(=O)Nc1ccc(S(=O)(=O)N2CCC(C(=O)N(C)C3CCCCC3)CC2)cc1	-4.36	
Brc1ccc(CN2CCN(c3ccccc3)CC2)o1	-0.297	
COc1ccc(S(=O)(=O)N/N=C(/C)c2ccncc2)c(OC)c1	-4.06	
O=C(O)c1ccc(CSc2nc3ccc(NC(=O)c4ccccc4C(=O)O)cc3s2)cc1	-0.1	
Cc1cccc(N2CCN(C(=O)C3CCCN(S(=O)(=O)c4cnc[nH]4)C3)CC2C)c1 (centres undefined)	-1.73	
COc1ccc(N2CCN(C(=O)Cc3cccs3)CC2)cc1	-2.6	
COc1cccc(-c2noc(Cn3nc(C)c([N+](=O)[O-])c3C)n2)c1	-1.36	
Cc1ccc(Sc2ccc(S(=O)(=O)Nc3ccc(C(=O)O)cc3)cc2)cc1C	-7.49	
O=C(Cn1cnc2ccccc21)N/N=C/c1ccccn1	-0.451	
